Calls of active or inactive are those of the source. Entries that show only a call come without a potency. Calls come from the whole dose curve; as a rule, active = well fitted cell-killing curve with a large enough effect in the repeat runs; inconclusive = weak or mixed curves, or effect the other way; inactive = flat fitted curve, though single readings scatter.

Our source for the Potency values is PubChem BioAssay (Tox21).
Potency is the fitted concentration of half-maximal effect.

The assay can be described thus: qHTS assay to identify small molecule HDAC inhibitors - cell viability counter screen (AID 1259365). Note: nearly all actives have a fitted effect of over 50% in size. As to conditions: HCT-116 viability, CellTiter-Glo ATP luminescence, 2 h; series mostly up to 92.4 µM. An excerpt:
U.S. Tox21 Program National Center for Advancing Translational Sciences [NCATS] NIH Chemical Genomics Center [NCGC] U.S. Environmental Protection Agency [EPA] National Institutes of Environmental Health Sciences [NIEHS] National Toxicology Program [NTP] U.S. Food and Drug Administration [FDA] Tox21 Assay Overview: Histone deacetylases (HDACs) are a group of epigenetic enzymes that regulate gene expression by histone deacetylation. HDACs are capable of introducing epigenetic modifications and such aberrations contribute to the onset and progression of several human diseases, thus making HDACs a popular therapeutic target. For identifying endogenous class I/II HDAC inhibitors a homogenous, luminogenic HDAC I/II cell based assay was used to measure the relative activity of class I and II HDACs from cells. Wild type HCT-116 cells were used to screen Tox21 compound libraries for identifying class I/II HDAC inhibitors.
Tox21 Assay Protocol Summary: HCT-116 cells were dispensed at 1,500 per well in 5uL of culture medium into white solid bottom 1536-well plates (Greiner Bio-One, Monroe, NC) using a Multidrop Combi (Thermo Scientific, Waltham, MA) dispenser. The assay plates were incubated at 37 C and 5% CO2 for an overnight, and then 23nL of compounds dissolved in DMSO and positive control were transferred using a Pintool station (Wako, San Diego, CA). The assay plates were incubated at 37C and 5% CO2 for 2hr. After compound treatment, 4uL of CellTiter-Glo reagent (Promega Corporation, Madison, WI) was added to each well of the assay plates using Flying Reagent Dispenser (FRD, Aurora Discovery, San Diego, CA) and incubated the assay plates at room temperature for 30min. The luminescence signal was quantified using a ViewLux plate reader (Perkin Elmer, Shelton, CT).
A general note: In qHTS, concentration-response curves come from the screen itself.
Regarding `C[C@H]1O[C@@H](O[C@H]2[C@@H](O)C[C@H](O[C@H]3[C@@H](O)C[C@H](O[C@H]4CC[C@@]5(C)[C@H](CC[C@@H]6[C@@H]5CC[C@]5(C)[C@@H](C7=CC(=O)OC7)CC[C@]65O)C4)O[C@@H]3C)O[C@@H]2C)C[C@H](O)[C@@H]1O`, the Potency result is “inactive”.

Consider `O=C(CCl)C(Cl)Cl`, for which the Potency entry was “inactive”. In the case of `C[C@]12CC[C@H](O)C[C@H]1CC[C@@H]1[C@@H]2C[C@@H](O)[C@]2(C)[C@@H](C3=CC(=O)OC3)CC[C@]12O`, the Potency entry was “inactive”. As to `ClC(Cl)=C(c1ccc(Cl)cc1)c1ccc(Cl)cc1`, the Potency result was “inactive”. As for `CN(C)C(=S)S`, the Potency result was “inactive”. As for `CCc1cc(C)cc(CC)c1-c1c(OC(=O)C(C)(C)C)n2n(c1=O)CCOCC2`, the Potency entry was “inactive”. With `O=[N+]([O-])c1c2ccccc2cc2ccccc12` the entry was “inactive”; with `C1CCC2CCCCC2C1` (stereo not given), “inactive”; with `CC(C)CC(C)(c1ccc(O)cc1)c1ccc(O)cc1`, “inactive”. Next, `CC(=O)/C=C/c1ccc2c(c1)OCO2`: “inactive”. With `CC(C)CBr` the entry was “inactive”; with `c1ccc2c(c1)[nH]c1cnccc12`, “inactive”; with `Clc1ccc(C(c2ccc(Cl)cc2)C(Cl)(Cl)Cl)cc1`, “inactive”. As for `CNC(C)Cc1ccc2c(c1)OCO2` (stereo not given), the Potency entry is “inactive”.

In the case of `CCC(C)c1cc(C(C)(C)C)cc(-n2nc3ccccc3n2)c1O` (stereo not given), the Potency result was “inactive”.

Regarding `BrCBr`, the Potency result was “inactive”. With `CCc1nn(C)c(C(=O)NCc2ccc(C(C)(C)C)cc2)c1Cl` the entry was “inactive”. Next, `C[C@@H]1CC[C@@]2(OC1)O[C@H]1[C@@H](O)[C@H]3[C@@H]4CC[C@H]5C[C@@H](O[C@@H]6O[C@H](CO)[C@H](O[C@@H]7O[C@H](CO)[C@@H](O)[C@H](O[C@@H]8OC[C@@H](O)[C@H](O)[C@H]8O)[C@H]7O[C@@H]7O[C@H](CO)[C@@H](O)[C@H](O[C@@H]8O[C@H](CO)[C@@H](O)[C@H](O)[C@H]8O)[C@H]7O)[C@H](O)[C@H]6O)[C@H](O)C[C@]5(C)[C@H]4CC[C@]3(C)[C@H]1[C@@H]2C`: 29 µM (active).

Turning to `CC(=O)c1ccc(-c2ccccc2)cc1`, the Potency result was “inactive”. With `O=C1C=CC(=O)c2ccccc21` the figure was 48.6 µM (active); with `C=CCC1=C(C)C(OC(=O)C2C(C=C(C)C)C2(C)C)CC1=O` (stereo not given), “inactive”. As for `ClCc1ccccc1CCl`, the Potency result was “inactive”. Next, `Nc1c(Oc2ccccc2)cc(O)c2c1C(=O)c1ccccc1C2=O`: “inactive”; `ClC1=C(Cl)C2(Cl)C3C(Cl)C(Cl)CC3C1(Cl)C2(Cl)Cl` (stereo not given): “inactive”.

In the case of `COP(N)(=S)OC`, the Potency result is “inactive”. Next, `N#Cc1ccccc1N`: “inactive”; `CCOP(=S)(OCC)SCS(=O)(=O)C(C)(C)C`: “inactive”. On to `C=COCCCl`, for which the Potency result was “inactive”. Next, `Nc1ccc(Sc2ccc(N)cc2)cc1`: “inactive”.

As to `CC(C)CC(C)Nc1ccc(Nc2ccccc2)cc1` (stereo not given), the Potency result is “inactive”.

Consider `BrC(Br)C(Br)(Br)Br`, for which the Potency entry is “inactive”. With `O=C(O)COc1nc(Cl)c(Cl)cc1Cl` the entry was “inactive”. With `CCCN(CC)CC1COC2(CCC(C(C)(C)C)CC2)O1` (stereo not given) the entry was “inactive”. Turning to `CC(=O)c1cc(C(C)(C)C)cc2c1CCC2(C)C`, the Potency result was “inactive”. Regarding `COC12CC[C@@]3(C[C@@H]1C(C)(O)C(C)(C)C)[C@H]1Cc4ccc(O)c5c4[C@@]3(CCN1CC1CC1)[C@H]2O5` (stereo not given in full), the Potency result is “inactive”.

`C[C@@H]1O[C@@H](O[C@@H]2C=C3CC[C@@H]4[C@H](CC[C@]5(C)[C@@H](c6ccc(=O)oc6)CC[C@]45O)[C@@]3(C)CC2)[C@H](O)[C@H](O)[C@H]1O`: the Potency entry is “inactive”. Next, `CC(C)(C)c1cc([N+](=O)[O-])cc(C(C)(C)C)c1O`: “inactive”; `Cn1[nH]nnc1=S`: “inactive”.

With `COc1cccc(C(=O)CCN[C@@H](C)[C@H](O)c2ccccc2)c1`, the Potency entry is “inactive”. With `CN(C)c1ccc(N=Nc2ccccc2)cc1` the entry was “inactive”.
